High-throughput results from PubChem.
Shh pathway inh: blocks Sonic Hedgehog signaling | Shh-LIGHT2 Gli-luciferase reporter, 30 h | inhibition, % (no concentration beside the values) | 22,000 tested, 2.1% active;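 active means mean inhibition across valid replicates above about 65%, limit read from the data; inconclusive means mean under the limit, yet half or more replicates past it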;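 further: pathway switched on by Shh-conditioned medium diluted 1 in 25 in low serum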
PD-1 reversal: activators reversing PD-1 mediated T-cell inhibition | primary human CD4 T cells, PD-L1 beads, CellTiter-Glo 96 h | activation, % (test concentration not listed) | 29,000 tested, under 10 active; call rule not given here;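 further: 0% = median vehicle wells and 100% = positive control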
NOMO-1 viab: STK33 inhibitor candidate reducing NOMO-1 cell viability. NOMO-1 AML viability, CellTiter-Glo luminescence, 72 h. inhibition, % (concentration not given with the values). 37,000 tested, 7.5% active. AID 2330; in the data active means inhibition above about 80%; inconclusive means no clear call, values can overlap the other calls
* marks the source's active call; other numbers are inactive results; ? = inconclusive; . = no result given. In the library only some 7.7% were active in any assay of this set; here they are far more common.

SMILES	Shh pathway inh	PD-1 reversal	NOMO-1 viab
Cc1ccc(S(=O)(=O)N(C)C[C@@H]2Oc3c(NC(=O)c4ccc(-c5nccs5)cc4)cccc3C(=O)N([C@H](C)CO)C[C@@H]2C)cc1	-7	-4	82*
Cc1ccc(-n2c(SCC(=O)Nc3ccc(F)c(Cl)c3)nnc2-c2ccco2)cc1	.	-4	46
CC1CCN(C(=O)c2cc3nc(-c4ccco4)cc(C(F)(F)F)n3n2)C(C)C1 (configuration not stated)	20	-1	76
COc1cccc(NC(=O)CSc2nc3ccccc3c(=O)n2-c2cccc(C(F)(F)F)c2)c1	.	.	50
C[C@H](CO)N1C[C@H](C)[C@H](CN(C)S(=O)(=O)c2cccs2)Oc2c(NC(=O)c3ccc(-c4nccs4)cc3)cccc2C1=O	92*	-3	58
C[C@@H]1CN([C@H](C)CO)C(=O)c2cc(NC(=O)Nc3ccc(C(F)(F)F)cc3)ccc2O[C@@H]1CN(C)Cc1ccc(Oc2ccccc2)cc1	17	-5	?
C[C@H](CO)N1C[C@H](C)[C@H](CN(C)S(C)(=O)=O)Oc2ccc(NC(=O)Nc3ccc(C(F)(F)F)cc3)cc2CC1=O	.	-1	98*
Cc1nnc(SCC(=O)Nc2cccc(C(F)(F)F)c2)s1	.	4	8
COc1cccc2cc(C(=O)NCc3ccccn3)c(=O)oc12	.	4	4
C[C@H]1CN([C@@H](C)CO)C(=O)Cc2cc(NC(=O)Nc3ccc4c(c3)OCO4)ccc2O[C@H]1CN(C)S(=O)(=O)c1ccc(Cl)cc1	38	.	127*
Cc1ccc2oc(-c3cccc(NC(=O)COc4ccccc4C)c3C)nc2c1	.	-1	3
CCn1c(=O)c(C(=O)NCCO)c(O)c2ccccc21	.	.	-12
COc1cc2c(c(OC)c1OC)CCc1cc(O)c(O)cc1-2	-12	2	31
C[C@@H]1CN([C@H](C)CO)C(=O)Cc2cc(NC(=O)Nc3ccccc3)ccc2O[C@@H]1CN(C)Cc1ccc(Oc2ccccc2)cc1	42	-7	115*
CCOc1ccccc1NC(=O)CSc1nc2ccccc2c(=O)n1-c1ccc(Cl)cc1	.	-3	-15
C[C@H]1CN([C@@H](C)CO)C(=O)Cc2cc(NC(=O)CCCCCC(=O)Nc3ccccc3N)ccc2O[C@@H]1CN(C)C	.	2	24
C[C@@H]1CN([C@H](C)CO)C(=O)c2cccc(NC(=O)c3ccc(-c4nccs4)cc3)c2O[C@@H]1CN(C)Cc1ccc(Oc2ccccc2)cc1	71*	-5	89*
C[C@@H]1CN([C@@H](C)CO)C(=O)c2cccc(NC(=O)c3cnccn3)c2O[C@H]1CN(C)Cc1ccc(Cl)c(Cl)c1	-12	-8	105*
C[C@H](CO)N1C[C@H](C)[C@H](CN(C)Cc2ccc(C(=O)Nc3ccccc3N)cc2)Oc2ccc(NS(=O)(=O)c3ccc(F)cc3)cc2C1=O	.	-2	109*
CCN(CC(=O)Nc1cccc(Cl)c1C)S(=O)(=O)c1ccc(C)cc1	.	-1	10
Cc1cccc(OCC(=O)Nc2cc(-c3nc4cc(Cl)ccc4o3)ccc2C)c1	.	-11	103*
C[C@H]1CN([C@@H](C)CO)C(=O)Cc2cc(NC(=O)NC3CCCCC3)ccc2O[C@H]1CN(C)Cc1ccc(C(=O)Nc2ccccc2N)cc1	.	1	139*
O=C(COc1ccccc1[N+](=O)[O-])Nc1cc(-c2nc3ccccc3s2)c(Cl)cc1Cl	.	1	1
C[C@@H]1CN([C@H](C)CO)C(=O)Cc2cc(NC(=O)Nc3ccccc3)ccc2O[C@H]1CN(C)Cc1ccc(C(F)(F)F)cc1	28	2	118*
C[C@@H]1CN([C@H](C)CO)C(=O)Cc2cc(NC(=O)Nc3ccc4c(c3)OCO4)ccc2O[C@@H]1CN(C)S(=O)(=O)c1ccccc1	9	.	3
SMILES	Shh pathway inh	PD-1 reversal	NOMO-1 viab
O=C(CN1C(=O)c2ccccc2C1=O)Nc1ccc(NC(=O)c2ccccc2F)cc1	.	2	10
COC(=O)c1ccccc1NC(=O)c1ccc(NC(=O)CSc2ccccc2)cc1	.	.	7
C[C@@H]1CCCCO[C@H](CN(C)Cc2ccc(C(F)(F)F)cc2)[C@@H](C)CN([C@H](C)CO)C(=O)c2cc(NS(=O)(=O)c3ccccc3)ccc2O1	-2	.	95*
COc1ccc(S(=O)(=O)Nc2ccc3c(c2)CC(=O)N([C@H](C)CO)C[C@@H](C)[C@@H](CN(C)Cc2ccc(Cl)c(Cl)c2)O3)cc1	31	-1	114*
COc1ccc(C(=O)CSc2nnc(-c3ccccc3)n2-c2ccccc2)cc1	.	4	1
Cc1noc(C)c1S(=O)(=O)Nc1ccc2c(c1)C(=O)N([C@@H](C)CO)C[C@H](C)[C@@H](CN(C)Cc1ccc(Oc3ccccc3)cc1)O2	16	-3	26
O=C(Cn1cnc2ccccc2c1=O)Nc1ccc2c(c1)Cc1ccccc1-2	.	0	31
Cc1ccc(S(=O)(=O)NC(C)C(=O)Nc2ccc(C)c(Cl)c2)cc1 (configuration not stated)	.	.	21
O=C(c1ccccc1)c1ccccc1C(=O)c1ccccc1	23	-2	7
COc1ccc(Cl)cc1NC(=O)CSc1nnnn1-c1ccc(C(=O)O)cc1	.	0	23
C=C1CC[C@H]2C(=C)CC[C@@]3(O)C(=C)C(=O)O[C@@H]3[C@@H]12	30	-16	110*
COc1ccc(-c2nnc(Nc3cccc(C(F)(F)F)c3)c3ccccc23)cc1	87*	-1	116*
Cc1ccc(S(=O)(=O)N(C)C[C@@H]2Oc3ccc(NC(=O)Nc4ccc5c(c4)OCO5)cc3CC(=O)N([C@H](C)CO)C[C@@H]2C)cc1	-21	0	102*
C[C@@H]1CN([C@H](C)CO)C(=O)c2cc(NC(=O)Cc3cn(C)c4ccccc34)ccc2O[C@@H]1CN(C)Cc1ccccc1	.	0	45
Cn1c(SCC(=O)n2c3c(c4ccccc42)CCCC3)nnc1-c1ccccc1	.	1	5
CCOC(=O)C(Cc1ccc(O)cc1)NC(C)=O (configuration not stated)	-24	.	-2
CCC(=O)O[C@@H]1CC(=O)O[C@H](C)C/C=C\C=C\[C@@H](O)[C@H](C)C[C@H](CC=O)[C@H](OC2O[C@H](C)[C@@H](O[C@H]3C[C@@](C)(O)[C@@H](OC(=O)CC)[C@H](C)O3)[C@H](N(C)C)[C@H]2O)[C@H]1OC (some centres not stated)	-137	3	-8
CCOc1cc(S(=O)(=O)NCc2cccnc2)ccc1Cl	.	1	28
C[C@H](CO)N1C[C@H](C)[C@H](CN(C)Cc2ccc(C(=O)Nc3ccccc3N)cc2)Oc2ccc(NC(=O)C3CC3)cc2C1=O	.	-2	?
Cc1ccc(S(=O)(=O)Nc2ccc3c(c2)CC(=O)N([C@H](C)CO)C[C@H](C)[C@H](CN(C)Cc2ccccc2)O3)cc1	25	3	98*
COc1ccc(OC)c(NS(=O)(=O)c2cccc3cccnc23)c1	.	2	13
C[C@@H]1CCCCO[C@H](CN(C)Cc2ccncc2)[C@@H](C)CN([C@H](C)CO)C(=O)c2cc(NS(=O)(=O)c3ccc(F)cc3)ccc2O1	9	.	11
